# Screening data: PubChem BioAssay, several laboratories
# Rows were chosen to be rich in hits. Some 4.9% of all compounds tested hit in one or more screens of this group.
# Beta cell apopt: blocks beta cell apoptosis; 300,000 tested, 0.8% active; protection from apoptosis, % (concentration not given with the values); AID 435005; INS-1E cytokine-induced death, ATP luminescence, 48 h; percent of positive-control rescue, neutral wells zero;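 active = Every replicate reaches about 75%, or at least half do and their mean reaches it too, limit read from the data; inconclusive = At least half of replicates reach the limit but their mean does not; inactive = Under half of replicates reach the limit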;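 note: 0% = cytokine-treated negative control wells and 100% = positive control rescue; higher means more ATP so stronger rescue from cytokine killing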
# Calb FLC: affects C. albicans growth with fluconazole | C. albicans CaCi-2 (fluconazole-resistant clinical isolate) + fluconazole, Alamar Blue growth, 48 h | growth inhibition, % (concentration not given with the values) | 300,000 tested, 0.57% active | AID 1979;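 active = growth inhibition above about 58% in most replicates, limit read from the data, passing the limit was not always enough; inconclusive = exactly half the replicates above a set limit; inactive = most replicates below a set limit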;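 note: all wells also contain fluconazole at 8 µg/ml as a sub-toxic cotreatment; 0% = median of DMSO wells and 100% = median of geldanamycin control wells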
# Mdm2 MdmX PPI: human Mdm2/MdmX binding inhibition | SaOS-2 split-luciferase Mdm2/MdmX complementation, luminescence | inhibition, % at 8 µM | 330,000 tested, 3% active | AID 485346;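 active = inhibition of at least 50% at 8 µM in the primary screen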
# PP1 inh: blocks human PP1-alpha phosphatase, a PP5 counter-screen; purified PP1alpha, OMFP fluorescence; inhibition, % at 6.7 µM; 320,000 tested, 0.9% active; AID 2235;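 active = inhibition above the mean inhibition of all tested compounds plus 3 SD, computed separately for each screening campaign, cut at about 15% in these data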
# PP5 primary: inhibitors of human protein phosphatase 5 (PP5) | P53041 | purified PP5c, OMFP substrate fluorescence | inhibition, % at 6.7 µM | 320,000 tested, 0.18% active;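 active = inhibition above the campaign's mean inhibition across all tested compounds plus 3 SD, cut at about 9.5% in these data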;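 note: 0% = DMSO only and 100% = 100 µM cantharidin control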
# CSC inhib: blocks cancer stem cells; 300,000 tested, 1.1% active; AID 2717; inhibition, % at 7.5 µM; cancer stem cell-like cells viability, luminescence; in the data active = inhibition above about 75%; inconclusive = no clear call, values can overlap the other calls; tested in HMLE shEcad cells
# * hit, by the source's call; ? = inconclusive; · = not tested or not shown.
SMILES,Beta cell apopt,Calb FLC,Mdm2 MdmX PPI,PP1 inh,PP5 primary,CSC inhib
NC(=O)COC(=O)c1cccc(NS(=O)(=O)/C=C/c2ccccc2)c1,-3,2,-7,-4,0,·
CCc1ccccc1NC(=O)COc1ccc(C(=S)N2CCCC2)cc1,3,-7,29,-1,-4,-9
CCOC(=O)Cc1csc(NC(=O)c2ccc3ncsc3c2)n1,0,116*,6,-4,-1,-3
O=c1[nH]c2ccccc2nc1-c1ccccc1,2,-4,-4,-4,2,0
CCC(O)CC(C(=O)NNc1ccccc1)C(=O)NNc1ccccc1 (configuration not stated),1,100*,14,-8,0,-10
CCOc1cc(C(=O)N2CCC3(CC2)NCCc2[nH]cnc23)cc(OCC)c1OCC,-3,6,-5,0,0,-5
CCCc1cc(C(=O)Cc2ccc(F)cc2)c(O)cc1O,4,-36,36,6,6,82*
CCCOc1ccc(N2C(=O)CC(N(CCOC34CC5CC(CC(C5)C3)C4)C(C)=O)C2=O)cc1 (configuration not stated),-3,-10,10,2,1,-11
Oc1ccc(-c2cnc(-c3ccc(O)cc3)nc2)cc1,-6,-4,-122,-3,4,98*
O=C(NNc1ccccc1Br)C(=O)n1ccc2ccccc21,-11,-22,-6,-6,0,85*
Cc1ccc(C)c(NC(=S)NNC(=O)c2csc(C(C)C)c2)c1,-4,92*,-30,-2,0,1
CC(=O)Nc1ccc(NC(=O)CSc2ccc3nnc(CCNS(=O)(=O)c4ccc(C)cc4)n3n2)cc1,-8,77*,-15,0,0,-4
CCCCOP(=O)(c1ccc(N(C)C)cc1)C(O)c1ccccc1F (configuration not stated),-7,95*,-21,-2,1,-25
NS(=O)(=O)c1ccc(N2N=C(c3ccccc3)CC2c2ccc(F)cc2)cc1 (configuration not stated),7,28,18,-1,9,10
CC(C)N(C(=O)CSc1nc2ccccc2n1-c1ccccc1)C(C)C,-5,4,17,0,5,78*
COc1ccc(C(CC(=O)O)c2ccc3c(c2)OCO3)cc1 (configuration not stated),-1,8,23,1,1,-9
S=C(NCCc1ccccc1)Nc1ccc(Nc2ccccc2)cc1,92*,31,42,2,7,20
COC(=O)c1cn[nH]c1NC(=S)Nc1ccccc1C,·,7,-8,-4,3,·
O=[N+]([O-])c1cc(S(=O)(=O)N2CCCCCC2)ccc1F,-6,·,·,-1,-3,102*
CC(=O)NC(c1cccs1)c1cc([N+](=O)[O-])c2cccnc2c1O (configuration not stated),90*,81*,·,14,5,99*
O=C1CC(=C(c2ccccc2)c2ccccc2)C(=O)N1CCCN1CCN(c2cccc(Cl)c2)CC1,-12,12,29,17*,4,·
COc1cc(/C=N/N=C2/NC(=O)C(CC(=O)O)S2)ccc1OCc1ccc(Cl)cc1 (configuration not stated),-10,-7,-151,2,1,-1
Cc1csc(=O)n1CC(=O)OCC(=O)NCc1ccc(Cl)cc1Cl,·,-2,10,-10,-1,-21
O=C(C[n+]1cc(-c2ccc(F)cc2)n2c1CCC2)Nc1nc(-c2ccc(F)cc2)cs1,19,-9,-15,13,4,-8
O=C(N/C=N/OCc1ccc(Cl)cc1Cl)NOCc1ncc(C(F)(F)F)cc1Cl,-18,18,2,5,5,124*
SMILES,Beta cell apopt,Calb FLC,Mdm2 MdmX PPI,PP1 inh,PP5 primary,CSC inhib
COc1cccc(-c2ccc(=O)n(CC(=O)Nc3ccc(S(=O)(=O)NCC(C)C)cc3)n2)c1,2,0,-2,-4,5,-10
CCCCn1c(=O)[nH]c(=O)c2c1nc(-c1ccc(CC)c([N+](=O)[O-])c1)n2C,-1,2,5,-2,-2,-14
Cc1ccc(CN2CC(C(=O)NNC(=O)c3ccc(F)cc3)CC2=O)cc1 (configuration not stated),-6,·,7,-6,0,·
Cc1cc(C)cc(NC(=O)Nc2ccc(-n3ccc(C(F)(F)F)n3)cc2)c1,30,4,37,-3,3,104*
c1ccc(C2[C@H]3CN(CC4CCCCC4)[C@H](c4ccccc4)C34CC2(c2cccnc2)C4)cc1 (some centres not stated),3,2,19,1,5,10
Cc1ccc(-c2csc3ncnc(-n4cnc5ccccc54)c23)cc1,-2,1,40,2,-1,77*
COc1ccc(C(=O)CCC(=O)N2CCN(c3ccc([N+](=O)[O-])cc3)CC2)cc1,4,-2,-5,16*,0,0
CCCCC(=O)Nc1nc(C)c(-c2csc(Nc3cc(OC)ccc3OC)n2)s1,3,-2,39,3,4,81*
CCCN(CCC)S(=O)(=O)c1ccc(C(=O)Nc2nnc(-c3cccc(OC)c3)o2)cc1,9,-1,44,3,2,20
CCc1ccc2[nH]c(=O)c(C3C(C#N)=C(N)Oc4c3ccc3cccnc43)cc2c1 (configuration not stated),94*,110*,34,23*,1,97*
N#C/C(=C(O)\C=C\c1ccccc1)c1nc2ccccc2[nH]1,4,31,15,16*,3,17
CN(C)S(=O)(=O)N1CCC(Oc2ccc(C(=O)N3C[C@@H]4CCC[C@H]3C4)cc2)CC1,6,-18,9,1,3,5
O=C(Nc1cccc(S(=O)(=O)NC2=NCCC2)c1)c1ccc(C(F)(F)F)cc1,-7,·,46,·,·,-18
Nc1cc(Cl)ccc1Oc1ccc2ccccc2c1,9,-8,-6,-2,1,83*
Cc1ccc(C2=NN(CCC(=O)NC3CCCC3)C(=O)CC2)cc1,-7,8,-6,-3,0,-1
COc1ccc(Br)cc1CN(C)CC(=O)NCc1ccc(F)cc1,98*,16,21,1,3,12
CN1CCN(NC(=S)Nc2ccc(OC(F)F)cc2)CC1,-4,2,8,-7,2,6
CC(C)c1cccc(C(C)C)c1OC(=O)[C@H]1OC(C(C)(C)C)=C[C@@H]1c1ccccc1,111*,·,1,-1,0,21
O=C(CNc1ccccc1F)N/N=C/C1CC=CCC1 (configuration not stated),-1,123*,28,-5,0,-18
Cc1cc(NC(=O)/C=C/c2ccc(Cl)cc2)no1,2,-2,-12,3,0,78*
O=C(NCc1ccco1)C1CCN(S(=O)(=O)c2ccccc2C(F)(F)F)CC1,3,·,-8,-4,1,-10
